The source of these data is PubChem BioAssay (NCATS).

SMILES strings stand for the structures. Results filed as inconclusive are left out. Unmarked numbers belong to inactive results. Activity calls are given as the source filed them. Calls follow the shape of the dose curve; as a rule, active = well fitted inhibition curve with a large enough effect; inconclusive = small, poorly fitted or top-dose-only effect; inactive = no such curve, though single readings can be large or run the other way. *1 amine or outer side, *2 acyl side, *3 side chain or, on linkers, in order; H or OH if unused. Where a SMILES comes first, the peptide text is derived from it. Bridges are numbered along the chain shown (N, C = ends). [ ]: non-standard residue; d: D form. The star is where a group is joined. pTerphenylCO(4''-OnC5H11) = CCCCCOc1ccc(-c2ccc(-c3ccc(C(=O)*)cc3)cc2)cc1; Orn(4R-OH,5R-OH) = O=C([C@H](C[C@@H](O)[C@@H](O)N[*:3])N[*:1])[*:2]; hTyr(3S-OH,4S-OH) = N[C@H](C(=O)O)[C@H](O)[C@@H](O)c1ccc(O)cc1; Pro(3S-OH,4S-Me) = C[C@H]1CN[C@H](C(=O)O)[C@H]1O; Hyp = O=C(O)[C@@H]1C[C@@H](O)CN1; Cbz = O=C(OCc1ccccc1)*; CH2Cl = ClC*

The test system of experiment [1] is Zika virus NS2B-NS3 protease (unlinked complex). Briefly: Primary screen GU Rhodamine qHTS for Zika virus inhibitors: Unlinked NS2B-NS3 protease assay (AID 1347159). Also: nearly all actives have a fitted effect of over 60% in size. The method in brief: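 Enzyme 25 nM in Tris-HCl pH 8.0 + 0.01% Tween 20; compounds up to 114 microM, 15 min RT dark; + Rhod110 substrate 1.5 microM; read t0 and 15 min; delta fluorescence → % inhibition → 4-parameter Hill fit.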
On the technique in general: Quantitative high-throughput screening tests each substance at several concentrations.

Experiment [2] deals with Zika virus NS2B-NS3 protease (linked construct). The experiment can be described thus: Primary screen NINDS Rhodamine qHTS for Zika virus inhibitors (AID 1347160). Also: nearly all actives have a fitted effect of over 55% in size. The essentials:
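Enzyme (25 nM, linked NS2B-NS3) was preincubated 15 min with compound in 10 mM Tris-HCl pH 8.0, 0.01% Tween 20. Rhodamine110 substrate (1.5 microM) was then added and fluorescence read at start and after 15 min.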
Potency is read from the fitted curve at half-maximal effect.

As for `C=C[C@@]12COC(=O)C(=C)[C@@H]1[C@@H](O)[C@H](C(=C)C(=O)OC)[C@@H](O)C2`, the Potency entry in experiment [1] and in experiment [2] was “inactive” each time.

On to `Fc1ccc(N2CCCCC2)c(NC(=S)c2ccncc2)c1`, for which the Potency result in experiment [1] and in experiment [2] was “inactive” each time.

Take `CC(O)(C(=O)C1CC1(CO)COC1OC(CO)C(O)C(O)C1O)C1C(O)CC2C3CC=C4CC(O)CC(O)C4(C)C3C(O)CC21C` (configuration not stated): the Potency entry in experiment [1] and in experiment [2] was “inactive” throughout.

In the case of `Cc1cc(C(=O)Cn2cc(C#N)ccc2=O)c(C)n1Cc1ccccc1`, the Potency result in experiment [1] and in experiment [2] was “inactive” in each case.

Regarding `CC1(C)SCCN(S(=O)(=O)c2ccc(Oc3ccncc3)cc2)[C@H]1C(=O)NO`, the Potency entry in experiment [1] and in experiment [2] was “inactive” throughout.

For `COc1ccc(-c2csc(NC(=O)[C@H]3CCCCN3S(=O)(=O)c3ccc(C)cc3)n2)cc1`, the Potency entry in experiment [1] and in experiment [2] was “inactive” each time.

In the case of `CCOc1cn(-c2ccc(F)cc2C)nc1C(=O)Nc1ccc(Oc2ccnc3cc(OC)c(OC)cc23)c(F)c1`, the Potency entry in experiment [1] and in experiment [2] was “inactive” each time.

Consider `C[C@@H](N[C@H]1CCCC[C@@H]1NC(=O)c1ccc(Cl)cc1)c1cccc2ccccc12`, for which the Potency result in experiment [1] and in experiment [2] was “inactive” throughout.

In the case of `Nc1nc(O)c(C2=C3C(=Nc4ccccc43)C(=O)NCC2)[nH]1`, the Potency entry in experiment [1] and in experiment [2] was “inactive” in each case.

Turning to `CC(C)c1cc2c(N3CCN(C4=NCC(C)(C)S4)CC3)ncnc2s1`, the Potency result in experiment [1] and in experiment [2] was “inactive” in each case.

As for `O=c1ccc2ccc(OCCCCN3CCN(c4cccc5sccc45)CC3)cc2[nH]1`, the Potency result in experiment [1] and in experiment [2] was “inactive” each time.

In the case of `CCCCCOc1ccc(-c2ccc(-c3ccc(C(=O)N[C@H]4C[C@@H](O)[C@@H](O)NC(=O)[C@@H]5[C@@H](O)[C@@H](C)CN5C(=O)[C@H]([C@@H](C)O)NC(=O)[C@H]([C@H](O)[C@@H](O)c5ccc(O)cc5)NC(=O)[C@@H]5C[C@@H](O)CN5C(=O)[C@H]([C@@H](C)O)NC4=O)cc3)cc2)cc1` ({pTerphenylCO(4''-OnC5H11)}-[Orn(4R-OH,5R-OH)]T[Hyp][hTyr(3S-OH,4S-OH)]T[Pro(3S-OH,4S-Me)]; lactam 1-C), the Potency in experiment [1] is 31.6 µM (active). In experiment [2], the Potency entry is “inactive”.

For `Cc1cc(C)c(-n2cc(C)c3c(Cl)nc(C)nc32)c(C)c1`, the Potency result in experiment [1] and in experiment [2] was “inactive” each time.

In the case of `CC[C@@H]1C[C@]1(NC(=O)[C@@H]1C[C@@H]2CN1C(=O)[C@H](C(C)(C)C)NC(=O)OCC(C)(C)CCCCc1cccc3c1CN(C3)C(=O)O2)C(=O)NS(=O)(=O)C1CC1`, the Potency was 28.2 µM (active) in experiment [1] and 22.4 µM (active) in experiment [2].

On to `CC(=O)Nc1nc(C)c(-c2nc(N3CCCC(O)C3)no2)s1` (configuration not stated), for which the Potency entry in experiment [1] and in experiment [2] was “inactive” in each case.

For `Cn1cc(-c2ccc3c(c2)CCN3C(=O)Cc2cccc(C(F)(F)F)c2)c2c(N)ncnc21`, the Potency entry in experiment [1] and in experiment [2] was “inactive” in each case.

As to `C[C@@H](c1ccc2nccn2c1)n1nnc2ncc(-c3cnn(C)c3)nc21`, the Potency result in experiment [1] and in experiment [2] was “inactive” throughout.

Consider `CNc1nc(Nc2ccc(C(=O)N3CCOCC3)cc2OC)nc2[nH]cc(Cl)c12`, for which the Potency entry in experiment [1] and in experiment [2] was “inactive” each time.

In the case of `CC(C)OC(=O)N1CCC(Oc2ncnc3c2cnn3-c2ccc(S(C)(=O)=O)cc2F)CC1`, the Potency result in experiment [1] and in experiment [2] was “inactive” in each case.

Regarding `C=C(C)Cn1c(SCC(=O)c2cccs2)nc2sc3c(c2c1=O)CCCC3`, the Potency result in experiment [1] and in experiment [2] was “inactive” in each case.

For `COc1cc([C@H]2O[C@H](c3cc(OC)c4c(c3)OCO4)[C@H](C)[C@H]2C)cc(OC)c1OC`, the Potency result in experiment [1] and in experiment [2] was “inactive” in each case.

Take `CO[C@H]1C[C@@H]2CC[C@@H](C)[C@@](O)(O2)C(=O)C(=O)N2CCCC[C@H]2C(=O)O[C@H]([C@@H](C)C[C@@H]2CC[C@@H](O)[C@H](OC)C2)CC(=O)[C@H](C)/C=C(\C)[C@@H](O)[C@@H](OC)C(=O)[C@H](C)C[C@H](C)/C=C/C=C/C=C/1C`: the Potency result in experiment [1] and in experiment [2] was “inactive” each time.

With `Cc1c(NC(=O)OCC2COCCN2)cn2ncnc(Nc3ccc4c(cnn4Cc4cccc(F)c4)c3)c12` (configuration not stated), the Potency entry in experiment [1] and in experiment [2] was “inactive” in each case.

`CN(C)[C@@H]1CCc2[nH]c3ccc(NC(=O)c4ccc(F)cc4)cc3c2C1`: the Potency entry in experiment [1] and in experiment [2] was “inactive” each time.

As for `CNC(=O)c1ccc2c(c1)CCO[C@H]2CCN1CCN(c2ccc(OC)cc2)CC1`, the Potency result in experiment [1] and in experiment [2] was “inactive” each time.

Consider `C[C@@H]1C[C@H](C)CN(CCC(=O)Nc2ccc(Br)cc2)C1`, for which the Potency result in experiment [1] and in experiment [2] was “inactive” each time.

As for `C[C@H](Nc1ncnc2nc[nH]c12)c1cc2cccc(Cl)c2c(=O)n1-c1ccccc1`, the Potency entry in experiment [1] and in experiment [2] was “inactive” in each case.

Take `CC(C)C[C@H](NC(=O)CNC(=O)OCc1ccccc1)C(=O)N[C@@H](Cc1ccccc1)C(=O)CCl` (Cbz-Gly-Leu-Phe-CH2Cl): the Potency result in experiment [1] and in experiment [2] was “inactive” in each case.

With `CN1CCC(NC(=O)c2cc(-c3c(O)cc(O)cc3Oc3ccc([N+](=O)[O-])cc3)on2)CC1`, the Potency entry in experiment [1] and in experiment [2] was “inactive” throughout.

As for `C[C@@H]1O[C@@H](O[C@H]2[C@@H]3C=CO[C@@H](O[C@@H]4O[C@H](CO)[C@@H](O)[C@H](O)[C@H]4O)[C@@H]3[C@@]3(CO)O[C@@H]23)[C@H](O)[C@H](OC(=O)/C=C/c2ccccc2)[C@H]1O`, the Potency result in experiment [1] and in experiment [2] was “inactive” throughout.

On to `Cn1sc(=O)n(Cc2ccccc2)c1=O`, for which the Potency entry in experiment [1] and in experiment [2] was “inactive” in each case.
